{"source": "PubChem BioAssay AID2013", "about": "(Sanford-Burnham Center for Chemical Genomics, 2009)", "note": "Out of some 290,000 compounds screened, about 370 (0.13%) were called active. What follows is part of a selection rich in actives, with near analogues and random picks from the rest. Measured potencies and affinities stand elsewhere. Unmarked numbers belong to inactive results.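 How the source made its calls: active means spots per cell inhibited over 60%, with over 100 cells counted and total cytoplasm intensity under 500,000; inconclusive means wells with under 100 cells, flagged as likely toxic; inactive means the rest.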"}
{"target": "G-protein coupled receptor 55 (Homo sapiens) (UniProt Q9Y2T6)", "sequence (Q9Y2T6 whole entry, looked up)": "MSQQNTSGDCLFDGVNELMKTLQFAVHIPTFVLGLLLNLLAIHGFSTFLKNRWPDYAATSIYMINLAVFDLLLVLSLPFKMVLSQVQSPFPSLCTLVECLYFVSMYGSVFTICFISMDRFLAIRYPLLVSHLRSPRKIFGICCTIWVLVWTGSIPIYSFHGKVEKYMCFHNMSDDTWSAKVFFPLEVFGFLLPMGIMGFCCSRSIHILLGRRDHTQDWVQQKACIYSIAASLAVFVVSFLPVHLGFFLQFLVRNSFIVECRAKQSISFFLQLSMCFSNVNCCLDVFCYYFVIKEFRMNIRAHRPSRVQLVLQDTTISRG", "assay": "GPR55 antagonists blocking LPI-driven arrestin recruitment, primary screen, imaging, U2OS, beta-arrestin-GFP, LPI agonist (AID 2013);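 further: U2OS cells stably carrying GPR55 and arrestin-GFP stimulated by 5 µM LPI near EC80; imaged beta-arrestin-GFP aggregate spots per cell after agonist stimulation; plate controls were LPI-stimulated DMSO wells for no effect and DMSO wells without LPI for full effect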", "details": "U2OS GPR55 beta-arrestin-GFP translocation imaging, LPI antagonism; at 10 µM; stronger effect = higher value", "units": {"inhibition": "%"}}
{"smiles": "COc1ccccc1NS(=O)(=O)c1cc(N)ccc1N1CCCCC1", "inhibition": -8.3}
{"smiles": "CCN(Cc1ccccc1)C(=O)CCCOc1ccccc1", "inhibition": -2}
{"smiles": "O=C(Nc1ccccc1Cl)c1ccccc1", "inhibition": 3.2}
{"smiles": "CC(NCC(O)COCc1ccc(Cl)cc1)c1ccccc1", "note": "(stereo unspecified)", "inhibition": 0.4}
{"smiles": "CCCN(CC1CC1)C(=O)COC(=O)c1ccc(CNS(=O)(=O)c2ccc(F)c(Cl)c2)cc1", "inhibition": 0.7}
{"smiles": "O=C(Nc1ccccc1)c1ccccc1Oc1ccc(C(F)(F)F)cc1[N+](=O)[O-]", "inhibition": 5.3}
{"smiles": "COc1ccc(CNc2nc3c(c(C(F)(F)F)n2)CCCCC3)cc1", "inhibition": 13.2}
{"smiles": "CSc1c(CC(=O)Nc2ccccc2)n(C)c2ccccc12", "inhibition": -1}
{"smiles": "COc1ccc(N=Nc2nc(-c3ccccc3)c(-c3ccccc3)[nH]2)cc1", "inhibition": 19}
{"smiles": "Cc1cccc(NC(=S)N2CCC(NC(=O)c3ccco3)CC2)c1", "inhibition": 7.3}
{"smiles": "COC(=O)COc1ccc(S(=O)(=O)NCc2ccco2)cc1", "inhibition": 10.1}
{"smiles": "COc1ccc(CCNC(=O)C/C(C)=N/NC(=O)c2ccc([N+](=O)[O-])cc2Cl)cc1OC", "inhibition": 5.9}
{"smiles": "COC(=O)C1=C(C)N(Cc2ccccc2)C(=O)N[C@H]1c1ccccc1", "inhibition": 58}
{"smiles": "COc1ccc(C(CCNC(C)c2ccccc2)C(C)C)cc1", "note": "(stereo unspecified)", "inhibition": 15.3}
{"smiles": "O=C(N/N=C/c1cccn1-c1ccc([N+](=O)[O-])cc1)C(O)c1ccccc1", "note": "(stereo unspecified)", "inhibition": 16.8}
{"smiles": "COc1cc(/C=N/NC(=O)C2CC(=O)N(c3ccc(C)cc3)C2)cc(OC)c1OC", "note": "(stereo unspecified)", "inhibition": 6.8}
{"smiles": "Cc1cc(C(F)(F)F)n(-c2nc(C(=O)N/N=C/c3ccc(F)cc3)cs2)n1", "inhibition": -8.1}
{"smiles": "NC(=S)Cc1nc2n(n1)Cc1ccccc1-2", "inhibition": 5.2}
{"smiles": "Cc1cc(C)c(C)c(OCCN2CC(C)OC(C)C2)c1", "note": "(stereo unspecified)", "inhibition": -23.1}
{"smiles": "Cc1ccc(NC(=O)CSc2nnc3n2CCCCC3)cc1", "inhibition": 4.6}
{"smiles": "CCOc1ccccc1NC(=O)NCc1ccco1", "inhibition": 11.3}
{"smiles": "CC(C)NC(=O)CN(CCc1ccccc1)S(C)(=O)=O", "inhibition": 18.2}
{"smiles": "O=C1N=C(N2CCOCC2)S/C1=C\\c1ccc(-c2ccccc2Cl)o1", "inhibition": -0.9}
{"smiles": "COc1cc(C2C(C#N)=C(N)Oc3c2c(-c2ccccc2)nn3-c2ccccc2)cc(OC)c1OC", "note": "(stereo unspecified)", "inhibition": -13.1}
{"smiles": "CCOC(=O)CC(NC(=O)CCS(=O)(=O)c1ccc2c(c1)n(C)c(=O)c(=O)n2C)c1ccc(C)cc1", "note": "(stereo unspecified)", "inhibition": 10.2}
{"smiles": "Cc1ccc(-c2cc(C(=O)Nc3ccc(S(=O)(=O)Nc4cc(C)on4)cc3)c3ccccc3n2)c(C)c1", "inhibition": 32.5}
{"smiles": "CCc1ccc2oc(C(=O)NC3CCS(=O)(=O)C3)cc(=O)c2c1", "note": "(stereo unspecified)", "inhibition": 0.2}
{"smiles": "CC(c1nnnn1C(C)(C)C)N(Cc1cccnc1)Cc1ccccc1Cl", "note": "(stereo unspecified)", "inhibition": 11.1}
{"smiles": "C#CCOc1c(Br)cc(/C=N/O)cc1OCC", "inhibition": -2.8}
{"smiles": "CCN1CCN(C(c2cccc(OC)c2OC)c2nnnn2Cc2ccco2)CC1", "note": "(stereo unspecified)", "inhibition": -6.5}
{"smiles": "CCCCCCCCOC(=O)c1c(CSC(=N)N)n(C)c2cc(Br)c(OC(C)=O)cc12", "inhibition": 23.7}
{"smiles": "CN(Cc1ccc(Cl)cc1Cl)C(=O)CNC(=O)c1ccco1", "inhibition": 8.3}
{"smiles": "O=C1C2C3C=CC(C3)C2C(=O)N1CCCCCCN1C(=O)C2C3C=CC(C3)C2C1=O", "note": "(stereo unspecified)", "inhibition": 12}
{"smiles": "CCCCCn1c(C(Cc2ccccc2)NC(=O)COC)nc2ccccc21", "note": "(stereo unspecified)", "inhibition": 25.9}
{"smiles": "COC(=O)CCC(=O)OC1(C)C(=O)C=C2C=C(C3CC3)N(C3CC3)C=C2C1=O", "note": "(stereo unspecified)", "inhibition": 5.7}
{"smiles": "CNC(=O)c1sccc1Oc1ccc(F)cc1[N+](=O)[O-]", "inhibition": 8.2}
{"smiles": "COc1ccc(-c2n[nH]c(C)c2-c2ccc(Cl)cc2)c(O)c1", "inhibition": 12.3}
{"smiles": "O=C(CC12CC3CC(CC(C3)C1)C2)NC(=S)NCc1ccccc1", "inhibition": 53}
{"smiles": "CC(=O)Nc1ccc(NC(=O)C(Sc2ccccc2)c2ccccc2)cc1", "note": "(stereo unspecified)", "inhibition": -1.5}
{"smiles": "Cc1ccc(Nc2cc(C)nc(NCc3ccccc3)n2)cc1", "inhibition": 26.1}
{"smiles": "COc1cccc(-c2csc(N3CCN(Cc4ccccc4)CC3)n2)c1", "inhibition": -6.9}
{"smiles": "COC(=O)C1=C(C)OC(N)=C(C#N)C1c1ccccc1F", "note": "(stereo unspecified)", "inhibition": 9}
{"smiles": "O=C(NCc1ccccn1)c1ccc(CNS(=O)(=O)c2cccc(C(F)(F)F)c2)cc1", "inhibition": 3.1}
{"smiles": "CCCNc1nc(=S)n(-c2ccccc2)c(C)c1C(C)=O", "inhibition": 4.7}
{"smiles": "CC1Cn2c(nc(=O)c3c2NCN(CCc2ccccc2)C3)S1", "note": "(stereo unspecified)", "inhibition": 3.9}
{"smiles": "CC(=O)N(C1CC(C)C(C#N)(C#N)C1(C#N)C#N)N(C)C", "note": "(stereo unspecified)", "inhibition": 7.5}
{"smiles": "O=C(NNC(=S)NCc1ccccc1)c1ccc(Br)o1", "inhibition": 13.5}
{"smiles": "COc1ccc(C(=O)C2CCCN(Cc3cn(C)nc3-c3ccccc3)C2)cc1F", "note": "(stereo unspecified)", "inhibition": 4.8}
{"smiles": "Clc1cccc(-c2cc3nc4c(c(N5CCN(c6cnccn6)CC5)n3n2)CCCC4)c1", "inhibition": -5.5}
{"smiles": "NC(=O)c1cc(-c2ccccc2)nc(N2CCCCCC2)n1", "inhibition": -8.5}
{"smiles": "Cc1c(C(=O)NC2CCCCC2C)oc2ccccc12", "note": "(stereo unspecified)", "inhibition": 0.8}
{"smiles": "COc1cc(OC)cc(C(=O)N2CCN(C(=O)c3cccs3)CC2)c1", "inhibition": -11.9}
{"smiles": "CC(C)CCNC(=O)C1CC(=O)N(CCc2ccccc2)C1", "note": "(stereo unspecified)", "inhibition": 3.2}
{"smiles": "CCCCn1c(N)c(-c2nc3ccccc3o2)c2c([N+](=O)[O-])nn(CC)c(=O)c21", "inhibition": 4.8}
{"smiles": "Cc1ccsc1C(=O)N(c1nc2ccccc2s1)c1c(C)cccc1C", "inhibition": 9.7}
{"smiles": "C=C1C(=O)O[C@H]2C[C@]3(C)C([C@@H](OC(=O)/C(C)=C/C)[C@H]12)[C@](C)(O)CC[C@H]3O", "note": "(stereo partly specified)", "inhibition": 10.2}
